# Results taken from publication PMC7862700, “An all-to-all approach to the identification of sequence-specific readers for epigenetic DNA modifications on cytosine”.
# Tests used:
# Experiment in all cases: DAPPL (digital affinity profiling via proximity ligation, sequencing); 10 mM Tris-HCl pH 7.5, 50 mM NaCl, 1 mM DTT, 4% glycerol, room temperature, 30 min; GST-TFs on glutathione beads, 16-mer random dsDNA library, 0.1% formaldehyde crosslink after washing; high values mean tight binding
# Settings in all cases: protein: recombinant; tags: N-terminal GST; dsDNA, one strand shown
# ELK1 = target: T1, ELK1 (Homo sapiens, UniProt P19419 1-428)
# T1 sequence: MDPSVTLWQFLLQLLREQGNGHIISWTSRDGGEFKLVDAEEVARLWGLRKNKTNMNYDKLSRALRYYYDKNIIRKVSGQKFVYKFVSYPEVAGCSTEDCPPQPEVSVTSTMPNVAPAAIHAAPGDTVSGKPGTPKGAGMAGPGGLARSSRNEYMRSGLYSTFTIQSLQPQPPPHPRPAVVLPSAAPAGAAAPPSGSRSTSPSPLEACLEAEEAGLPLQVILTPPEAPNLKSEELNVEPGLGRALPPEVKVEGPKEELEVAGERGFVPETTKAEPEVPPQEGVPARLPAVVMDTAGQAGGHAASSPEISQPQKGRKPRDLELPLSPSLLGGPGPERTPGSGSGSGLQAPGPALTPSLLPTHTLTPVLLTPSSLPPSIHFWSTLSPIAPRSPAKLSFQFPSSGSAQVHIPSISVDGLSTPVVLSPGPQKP
# Summary of the method: (§1)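 GST fusions of human transcription factors were expressed in yeast and captured with glutathione beads. Once given DNA barcodes and pooled alongside a tag-only sample, they were incubated for 30 min at room temperature with 200 nmole of a random double-stranded 16-mer DNA library in Tris/NaCl/DTT/glycerol buffer, then washed, crosslinked (0.1% formaldehyde), proximity-ligated, PCR-amplified and sequenced on an Illumina NextSeq500. The binding signal of each hexamer is its read frequency for a factor divided by its frequency for the tag-only sample.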
# ERG = target: T2, ERG (Homo sapiens, UniProt P11308 1-479)
# T2 sequence: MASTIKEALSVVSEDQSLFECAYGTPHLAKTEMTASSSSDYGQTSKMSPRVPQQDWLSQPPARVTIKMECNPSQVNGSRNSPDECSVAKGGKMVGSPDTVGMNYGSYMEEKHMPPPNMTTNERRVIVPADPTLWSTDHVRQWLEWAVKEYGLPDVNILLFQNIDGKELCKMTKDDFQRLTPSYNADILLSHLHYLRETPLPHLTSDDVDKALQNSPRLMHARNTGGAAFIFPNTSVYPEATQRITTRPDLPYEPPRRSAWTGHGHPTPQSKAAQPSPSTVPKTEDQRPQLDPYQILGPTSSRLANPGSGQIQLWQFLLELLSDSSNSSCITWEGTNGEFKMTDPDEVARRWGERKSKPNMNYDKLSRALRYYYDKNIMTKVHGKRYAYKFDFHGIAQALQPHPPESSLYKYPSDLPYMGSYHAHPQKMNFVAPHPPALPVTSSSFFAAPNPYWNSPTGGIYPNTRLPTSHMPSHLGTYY
# Summary of the method: as §1
# ELF1 = ELF1 (Homo sapiens, UniProt P32519 1-619)
# Chain of ELF1 (P32519 whole entry): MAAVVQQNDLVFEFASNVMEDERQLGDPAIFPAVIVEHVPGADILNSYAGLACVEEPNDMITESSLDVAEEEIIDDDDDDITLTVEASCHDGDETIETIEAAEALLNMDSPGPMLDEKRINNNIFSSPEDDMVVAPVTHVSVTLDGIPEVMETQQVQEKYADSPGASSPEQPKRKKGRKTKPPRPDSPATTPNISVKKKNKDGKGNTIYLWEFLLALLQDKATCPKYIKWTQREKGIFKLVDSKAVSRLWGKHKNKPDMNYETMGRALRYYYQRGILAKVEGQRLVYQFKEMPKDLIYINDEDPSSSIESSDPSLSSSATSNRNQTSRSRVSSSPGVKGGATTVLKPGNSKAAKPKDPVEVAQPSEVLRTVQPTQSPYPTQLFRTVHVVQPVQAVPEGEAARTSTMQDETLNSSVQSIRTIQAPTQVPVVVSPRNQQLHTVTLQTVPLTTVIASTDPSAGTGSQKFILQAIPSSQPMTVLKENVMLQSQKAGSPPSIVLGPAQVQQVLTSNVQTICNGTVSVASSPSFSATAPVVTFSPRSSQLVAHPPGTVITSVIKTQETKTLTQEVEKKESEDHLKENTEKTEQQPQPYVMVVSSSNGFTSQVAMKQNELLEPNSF
# Summary of the method: as §1
# EHF = target: T3, EHF (Homo sapiens, UniProt Q9NZC4 1-300)
# T3 sequence: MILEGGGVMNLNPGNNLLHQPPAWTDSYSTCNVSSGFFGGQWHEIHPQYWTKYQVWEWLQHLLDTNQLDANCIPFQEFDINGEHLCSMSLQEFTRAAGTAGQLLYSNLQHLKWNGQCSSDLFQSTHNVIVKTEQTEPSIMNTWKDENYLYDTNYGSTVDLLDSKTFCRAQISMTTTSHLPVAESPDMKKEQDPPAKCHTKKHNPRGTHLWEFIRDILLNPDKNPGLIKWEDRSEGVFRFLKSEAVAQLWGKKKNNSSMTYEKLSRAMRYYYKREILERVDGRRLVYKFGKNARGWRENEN
# Summary of the method: as §1
# SPIB = SPIB (Homo sapiens, UniProt Q01892 1-262)
# Chain of SPIB (Q01892 whole entry): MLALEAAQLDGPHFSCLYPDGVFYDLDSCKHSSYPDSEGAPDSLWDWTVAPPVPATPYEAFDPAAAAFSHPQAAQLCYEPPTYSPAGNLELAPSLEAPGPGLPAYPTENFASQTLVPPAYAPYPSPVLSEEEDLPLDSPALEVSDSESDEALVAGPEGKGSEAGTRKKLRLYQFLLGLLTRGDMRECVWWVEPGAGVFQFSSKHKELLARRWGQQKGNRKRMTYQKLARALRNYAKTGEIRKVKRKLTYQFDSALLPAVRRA
# Summary of the method: as §1
# ETV5 = ETV5 (Homo sapiens, UniProt P41161 1-510)
# Chain of ETV5 (P41161 whole entry): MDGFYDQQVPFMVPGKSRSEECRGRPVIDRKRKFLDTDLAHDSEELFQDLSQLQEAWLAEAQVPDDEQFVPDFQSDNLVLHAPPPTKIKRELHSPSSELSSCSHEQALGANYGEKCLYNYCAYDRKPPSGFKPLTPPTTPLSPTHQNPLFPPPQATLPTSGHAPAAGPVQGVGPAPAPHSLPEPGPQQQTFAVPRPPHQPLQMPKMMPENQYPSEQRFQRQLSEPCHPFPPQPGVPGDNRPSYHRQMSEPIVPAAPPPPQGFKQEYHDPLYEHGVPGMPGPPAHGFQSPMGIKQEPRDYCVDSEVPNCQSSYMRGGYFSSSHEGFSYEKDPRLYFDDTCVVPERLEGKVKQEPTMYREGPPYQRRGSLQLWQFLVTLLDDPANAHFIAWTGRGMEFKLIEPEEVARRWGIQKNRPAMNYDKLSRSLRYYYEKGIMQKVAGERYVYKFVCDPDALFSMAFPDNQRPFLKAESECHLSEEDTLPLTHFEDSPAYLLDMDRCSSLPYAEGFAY
# Summary of the method: as §1
# SPIC = target: T4, SPIC (Homo sapiens, UniProt Q8N5J4 1-248)
# T4 sequence: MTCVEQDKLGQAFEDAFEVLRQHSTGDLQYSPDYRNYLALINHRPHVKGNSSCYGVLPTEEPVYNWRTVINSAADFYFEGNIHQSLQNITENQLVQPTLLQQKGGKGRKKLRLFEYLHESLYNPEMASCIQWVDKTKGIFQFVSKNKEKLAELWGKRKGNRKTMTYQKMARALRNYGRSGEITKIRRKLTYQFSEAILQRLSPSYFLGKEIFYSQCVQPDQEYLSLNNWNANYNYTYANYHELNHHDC
# Summary of the method: as §1
# ELK4 = target: T5, ELK4 (Homo sapiens, UniProt P28324-2 1-405)
# T5 sequence: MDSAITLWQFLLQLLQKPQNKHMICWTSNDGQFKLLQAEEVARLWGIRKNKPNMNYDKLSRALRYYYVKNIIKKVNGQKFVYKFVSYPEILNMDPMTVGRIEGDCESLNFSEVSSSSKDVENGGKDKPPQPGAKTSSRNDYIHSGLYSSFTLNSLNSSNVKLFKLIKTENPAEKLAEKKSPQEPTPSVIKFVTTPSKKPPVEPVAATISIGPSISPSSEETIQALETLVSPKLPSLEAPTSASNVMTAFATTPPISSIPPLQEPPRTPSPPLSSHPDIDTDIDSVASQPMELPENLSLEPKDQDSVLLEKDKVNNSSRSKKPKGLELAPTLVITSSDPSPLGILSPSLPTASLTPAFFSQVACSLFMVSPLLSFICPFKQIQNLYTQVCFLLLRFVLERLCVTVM
# Summary of the method: as §1
# ELF3 = target: T6, ELF3 (Homo sapiens, UniProt P78545 1-371)
# T6 sequence: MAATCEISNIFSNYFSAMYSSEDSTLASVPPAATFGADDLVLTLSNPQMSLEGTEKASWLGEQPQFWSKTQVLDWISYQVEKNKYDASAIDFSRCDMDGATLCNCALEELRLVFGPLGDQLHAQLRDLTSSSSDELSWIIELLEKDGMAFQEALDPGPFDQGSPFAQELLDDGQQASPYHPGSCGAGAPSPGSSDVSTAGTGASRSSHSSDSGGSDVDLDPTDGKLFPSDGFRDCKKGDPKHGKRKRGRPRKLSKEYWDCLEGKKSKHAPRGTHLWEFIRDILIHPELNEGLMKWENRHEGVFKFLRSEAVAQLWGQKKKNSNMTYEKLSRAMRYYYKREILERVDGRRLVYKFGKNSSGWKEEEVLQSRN
# Summary of the method: as §1
# ETV1 = ETV1 (Homo sapiens, UniProt P50549 1-477)
# Chain of ETV1 (P50549 whole entry): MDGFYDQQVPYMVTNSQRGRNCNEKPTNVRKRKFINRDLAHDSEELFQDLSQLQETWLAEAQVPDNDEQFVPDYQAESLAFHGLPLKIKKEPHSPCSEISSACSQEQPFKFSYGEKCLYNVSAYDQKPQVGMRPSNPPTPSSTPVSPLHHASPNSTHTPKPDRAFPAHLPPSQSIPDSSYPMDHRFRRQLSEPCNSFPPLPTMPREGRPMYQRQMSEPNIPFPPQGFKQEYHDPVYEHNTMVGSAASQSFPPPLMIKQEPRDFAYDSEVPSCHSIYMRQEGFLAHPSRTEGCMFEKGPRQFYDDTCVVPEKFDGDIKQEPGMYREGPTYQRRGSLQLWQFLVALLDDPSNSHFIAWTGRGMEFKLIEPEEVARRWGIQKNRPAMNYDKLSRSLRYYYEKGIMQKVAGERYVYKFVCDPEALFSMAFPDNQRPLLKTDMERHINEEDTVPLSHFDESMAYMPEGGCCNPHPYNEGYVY
# Summary of the method: as §1
# ERF = target: T7, ERF (Homo sapiens, UniProt P50548 1-548)
# T7 sequence: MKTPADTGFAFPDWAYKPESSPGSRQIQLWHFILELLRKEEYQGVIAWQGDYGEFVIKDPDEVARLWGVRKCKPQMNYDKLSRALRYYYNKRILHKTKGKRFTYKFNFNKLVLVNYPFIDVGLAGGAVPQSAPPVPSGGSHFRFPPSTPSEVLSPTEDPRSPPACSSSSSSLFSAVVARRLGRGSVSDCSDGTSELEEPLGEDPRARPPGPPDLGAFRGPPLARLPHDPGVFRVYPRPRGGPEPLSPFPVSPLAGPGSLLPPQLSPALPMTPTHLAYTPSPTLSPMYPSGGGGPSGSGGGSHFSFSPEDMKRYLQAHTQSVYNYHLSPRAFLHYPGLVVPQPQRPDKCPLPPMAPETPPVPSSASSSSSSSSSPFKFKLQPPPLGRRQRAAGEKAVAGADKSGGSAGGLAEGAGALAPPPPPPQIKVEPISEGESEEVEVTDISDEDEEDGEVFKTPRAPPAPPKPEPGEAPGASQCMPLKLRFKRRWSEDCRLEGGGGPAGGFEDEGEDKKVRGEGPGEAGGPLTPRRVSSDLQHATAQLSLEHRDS
# Summary of the method: as §1
# ETV3L = target: T8, ETV3L (Homo sapiens, UniProt Q6ZN32 1-361)
# T8 sequence: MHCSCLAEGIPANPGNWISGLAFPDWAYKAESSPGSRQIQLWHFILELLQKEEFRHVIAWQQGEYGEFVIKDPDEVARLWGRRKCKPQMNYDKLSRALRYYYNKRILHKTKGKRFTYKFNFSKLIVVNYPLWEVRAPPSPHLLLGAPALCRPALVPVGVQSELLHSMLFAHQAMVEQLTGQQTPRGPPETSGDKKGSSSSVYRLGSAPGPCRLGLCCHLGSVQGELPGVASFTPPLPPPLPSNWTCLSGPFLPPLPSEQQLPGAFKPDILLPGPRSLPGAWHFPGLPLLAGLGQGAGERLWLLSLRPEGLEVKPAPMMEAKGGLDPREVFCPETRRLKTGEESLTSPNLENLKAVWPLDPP
# Summary of the method: as §1
# ETS2 = target: T9, ETS2 (Homo sapiens, UniProt P15036 1-469)
# T9 sequence: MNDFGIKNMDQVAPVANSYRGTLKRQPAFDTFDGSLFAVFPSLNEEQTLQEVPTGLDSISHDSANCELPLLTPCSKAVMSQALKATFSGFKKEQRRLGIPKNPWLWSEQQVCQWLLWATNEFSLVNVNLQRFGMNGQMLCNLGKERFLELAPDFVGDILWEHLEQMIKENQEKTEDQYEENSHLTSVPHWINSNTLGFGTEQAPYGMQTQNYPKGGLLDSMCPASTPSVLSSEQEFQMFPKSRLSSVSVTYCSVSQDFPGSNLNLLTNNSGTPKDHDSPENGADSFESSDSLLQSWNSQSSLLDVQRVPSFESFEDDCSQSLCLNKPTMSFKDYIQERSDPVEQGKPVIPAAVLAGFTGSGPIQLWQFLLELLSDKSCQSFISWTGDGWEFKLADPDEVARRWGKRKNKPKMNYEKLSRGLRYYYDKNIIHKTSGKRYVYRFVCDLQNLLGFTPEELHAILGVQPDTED
# Summary of the method: as §1
# SPDEF = target: T10, SPDEF (Homo sapiens, UniProt O95238 1-335)
# T10 sequence: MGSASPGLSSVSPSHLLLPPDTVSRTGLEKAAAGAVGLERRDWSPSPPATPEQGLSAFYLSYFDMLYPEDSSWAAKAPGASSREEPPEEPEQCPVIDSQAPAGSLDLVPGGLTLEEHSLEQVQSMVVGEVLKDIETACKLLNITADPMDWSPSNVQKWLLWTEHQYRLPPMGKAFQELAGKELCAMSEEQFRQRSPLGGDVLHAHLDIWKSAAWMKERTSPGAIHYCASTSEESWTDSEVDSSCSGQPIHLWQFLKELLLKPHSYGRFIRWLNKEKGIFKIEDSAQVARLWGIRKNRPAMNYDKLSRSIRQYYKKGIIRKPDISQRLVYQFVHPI
# Summary of the method: as §1
# ETV7 = target: T11, ETV7 (Homo sapiens, UniProt Q9Y603 1-341)
# T11 sequence: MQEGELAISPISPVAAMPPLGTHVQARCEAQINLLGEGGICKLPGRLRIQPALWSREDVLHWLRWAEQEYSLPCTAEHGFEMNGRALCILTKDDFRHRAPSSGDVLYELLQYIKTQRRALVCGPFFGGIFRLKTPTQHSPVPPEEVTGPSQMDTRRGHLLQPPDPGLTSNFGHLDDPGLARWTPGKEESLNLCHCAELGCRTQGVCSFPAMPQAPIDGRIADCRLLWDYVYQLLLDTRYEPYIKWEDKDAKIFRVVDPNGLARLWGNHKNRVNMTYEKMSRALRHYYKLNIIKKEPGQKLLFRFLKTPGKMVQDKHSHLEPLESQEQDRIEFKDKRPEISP
# Summary of the method: as §1
# ETV3 = target: T12, ETV3 (Homo sapiens, UniProt P41162-2 1-143)
# T12 sequence: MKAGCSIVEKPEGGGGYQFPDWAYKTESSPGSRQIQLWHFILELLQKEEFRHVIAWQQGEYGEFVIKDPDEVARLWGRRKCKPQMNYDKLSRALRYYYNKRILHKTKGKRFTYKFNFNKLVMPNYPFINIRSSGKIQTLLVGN
# Summary of the method: as §1
# ETV6 = ETV6 (Homo sapiens, UniProt P41212 1-452)
# Chain of ETV6 (P41212 whole entry): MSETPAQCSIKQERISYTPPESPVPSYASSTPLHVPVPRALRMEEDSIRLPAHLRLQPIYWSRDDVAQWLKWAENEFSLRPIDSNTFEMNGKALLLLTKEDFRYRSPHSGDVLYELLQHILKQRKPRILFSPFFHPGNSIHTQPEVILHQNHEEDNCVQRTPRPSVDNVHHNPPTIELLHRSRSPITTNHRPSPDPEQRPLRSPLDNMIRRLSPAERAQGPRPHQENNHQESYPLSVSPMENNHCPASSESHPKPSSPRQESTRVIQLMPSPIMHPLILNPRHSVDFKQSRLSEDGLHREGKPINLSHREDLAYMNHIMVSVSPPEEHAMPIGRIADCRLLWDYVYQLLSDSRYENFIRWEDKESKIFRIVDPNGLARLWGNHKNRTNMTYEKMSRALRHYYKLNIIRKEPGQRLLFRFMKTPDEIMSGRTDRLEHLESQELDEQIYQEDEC
# Summary of the method: as §1
sequence,measurement,setting,value
GGCTAT,binding signal,ELK1,"1.06 fold enrichment (6-mer frequency, TF over GST control)"
same,binding signal,ERG,"1.07 fold enrichment (6-mer frequency, TF over GST control)"
same,binding signal,ELF1,"1.02 fold enrichment (6-mer frequency, TF over GST control)"
same,binding signal,EHF,"1.12 fold enrichment (6-mer frequency, TF over GST control)"
same,binding signal,SPIB,"1.02 fold enrichment (6-mer frequency, TF over GST control)"
same,binding signal,ETV5,"1 fold enrichment (6-mer frequency, TF over GST control)"
same,binding signal,SPIC,"1.03 fold enrichment (6-mer frequency, TF over GST control)"
same,binding signal,ELK4,"1.15 fold enrichment (6-mer frequency, TF over GST control)"
same,binding signal,ELF3,"1.01 fold enrichment (6-mer frequency, TF over GST control)"
same,binding signal,ETV1,"1.07 fold enrichment (6-mer frequency, TF over GST control)"
same,binding signal,ERF,"1.06 fold enrichment (6-mer frequency, TF over GST control)"
same,binding signal,ETV3L,"1.07 fold enrichment (6-mer frequency, TF over GST control)"
same,binding signal,ETS2,"1.02 fold enrichment (6-mer frequency, TF over GST control)"
same,binding signal,SPDEF,"1.05 fold enrichment (6-mer frequency, TF over GST control)"
same,binding signal,ETV7,"1.12 fold enrichment (6-mer frequency, TF over GST control)"
same,binding signal,ETV3,"1.06 fold enrichment (6-mer frequency, TF over GST control)"
same,binding signal,ETV6,"1.03 fold enrichment (6-mer frequency, TF over GST control)"
